Data: PMC7862700, “An all-to-all approach to the identification of sequence-specific readers for epigenetic DNA modifications on cytosine”

Legend:
Assay in all cases: DAPPL (digital affinity profiling via proximity ligation, sequencing); 10 mM Tris-HCl pH 7.5, 50 mM NaCl, 1 mM DTT, 4% glycerol, room temperature, 30 min; GST-TFs on glutathione beads, 16-mer random dsDNA library, 0.1% formaldehyde crosslink after washing; high values mean tight binding
[1] = target: T1, FEV (Homo sapiens, UniProt Q99581 1-238); conditions: protein: recombinant; tags: N-terminal GST; dsDNA, one strand shown
T1 sequence: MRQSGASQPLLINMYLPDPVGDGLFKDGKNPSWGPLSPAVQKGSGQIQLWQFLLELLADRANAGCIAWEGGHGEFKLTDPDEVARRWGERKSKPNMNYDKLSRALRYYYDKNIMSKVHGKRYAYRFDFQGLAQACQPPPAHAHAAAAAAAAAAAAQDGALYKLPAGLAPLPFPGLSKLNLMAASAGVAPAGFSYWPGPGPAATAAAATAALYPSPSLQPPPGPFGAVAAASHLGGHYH
In short: (§1)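 Human transcription factors were made in yeast as GST fusions, captured on glutathione beads and barcoded with DNA. With a tag-only sample included, the pool was incubated with 200 nmole of a random double-stranded 16-mer DNA library in Tris/NaCl/DTT/glycerol buffer at room temperature for 30 min, then crosslinked with 0.1% formaldehyde after washing, ligated by proximity, amplified and sequenced. For binding signal, each hexamer's read frequency for a factor is divided by its frequency for the tag-only sample.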

[2] = target: ETV5 (Homo sapiens, UniProt P41161 1-510); conditions: protein: recombinant; tags: N-terminal GST; dsDNA, one strand shown
Chain of ETV5 (P41161 whole entry): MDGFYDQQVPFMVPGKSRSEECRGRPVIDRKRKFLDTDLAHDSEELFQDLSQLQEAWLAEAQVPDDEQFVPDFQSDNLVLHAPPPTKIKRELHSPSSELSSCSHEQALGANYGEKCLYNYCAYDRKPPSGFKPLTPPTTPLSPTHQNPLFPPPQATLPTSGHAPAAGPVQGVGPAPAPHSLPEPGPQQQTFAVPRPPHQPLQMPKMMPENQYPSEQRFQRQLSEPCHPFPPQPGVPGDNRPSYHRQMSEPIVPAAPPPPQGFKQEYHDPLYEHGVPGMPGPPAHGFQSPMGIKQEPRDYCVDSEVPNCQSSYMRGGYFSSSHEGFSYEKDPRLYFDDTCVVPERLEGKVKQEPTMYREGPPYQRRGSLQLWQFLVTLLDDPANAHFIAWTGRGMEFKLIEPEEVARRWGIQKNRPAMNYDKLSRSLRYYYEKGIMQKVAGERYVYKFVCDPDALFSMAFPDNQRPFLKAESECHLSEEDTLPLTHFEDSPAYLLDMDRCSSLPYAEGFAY
In short: as §1

[3] = target: HSF1 (Homo sapiens, UniProt Q00613 1-529); conditions: protein: recombinant; tags: N-terminal GST; chain copies: 3; dsDNA, one strand shown
Chain of HSF1 (Q00613 whole entry): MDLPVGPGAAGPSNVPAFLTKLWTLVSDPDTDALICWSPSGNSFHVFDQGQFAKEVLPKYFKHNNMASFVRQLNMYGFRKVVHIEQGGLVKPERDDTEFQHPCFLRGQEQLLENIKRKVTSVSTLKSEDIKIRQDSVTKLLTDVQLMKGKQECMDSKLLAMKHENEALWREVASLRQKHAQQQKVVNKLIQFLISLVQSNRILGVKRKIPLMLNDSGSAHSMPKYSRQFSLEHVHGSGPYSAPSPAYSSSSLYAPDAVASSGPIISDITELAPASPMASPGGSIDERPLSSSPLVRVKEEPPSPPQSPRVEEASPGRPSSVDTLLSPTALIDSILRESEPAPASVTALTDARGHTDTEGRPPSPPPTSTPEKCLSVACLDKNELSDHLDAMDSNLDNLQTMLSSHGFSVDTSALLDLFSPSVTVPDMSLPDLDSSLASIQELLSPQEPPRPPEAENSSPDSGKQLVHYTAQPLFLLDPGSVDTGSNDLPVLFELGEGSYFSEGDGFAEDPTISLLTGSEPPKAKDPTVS
In short: as §1

[4] = target: T2, SPIC (Homo sapiens, UniProt Q8N5J4 1-248); conditions: protein: recombinant; tags: N-terminal GST; dsDNA, one strand shown
T2 sequence: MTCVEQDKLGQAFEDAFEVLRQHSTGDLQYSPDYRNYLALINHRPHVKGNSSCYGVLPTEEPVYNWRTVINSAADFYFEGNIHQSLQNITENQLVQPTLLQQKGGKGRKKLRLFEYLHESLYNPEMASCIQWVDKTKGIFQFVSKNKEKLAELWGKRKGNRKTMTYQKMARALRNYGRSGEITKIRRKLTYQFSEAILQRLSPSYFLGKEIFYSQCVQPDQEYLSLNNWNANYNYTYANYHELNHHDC
In short: as §1

[5] = target: ELF4 (Homo sapiens, UniProt Q99607 1-663); conditions: protein: recombinant; tags: N-terminal GST; dsDNA, one strand shown
Chain of ELF4 (Q99607 whole entry): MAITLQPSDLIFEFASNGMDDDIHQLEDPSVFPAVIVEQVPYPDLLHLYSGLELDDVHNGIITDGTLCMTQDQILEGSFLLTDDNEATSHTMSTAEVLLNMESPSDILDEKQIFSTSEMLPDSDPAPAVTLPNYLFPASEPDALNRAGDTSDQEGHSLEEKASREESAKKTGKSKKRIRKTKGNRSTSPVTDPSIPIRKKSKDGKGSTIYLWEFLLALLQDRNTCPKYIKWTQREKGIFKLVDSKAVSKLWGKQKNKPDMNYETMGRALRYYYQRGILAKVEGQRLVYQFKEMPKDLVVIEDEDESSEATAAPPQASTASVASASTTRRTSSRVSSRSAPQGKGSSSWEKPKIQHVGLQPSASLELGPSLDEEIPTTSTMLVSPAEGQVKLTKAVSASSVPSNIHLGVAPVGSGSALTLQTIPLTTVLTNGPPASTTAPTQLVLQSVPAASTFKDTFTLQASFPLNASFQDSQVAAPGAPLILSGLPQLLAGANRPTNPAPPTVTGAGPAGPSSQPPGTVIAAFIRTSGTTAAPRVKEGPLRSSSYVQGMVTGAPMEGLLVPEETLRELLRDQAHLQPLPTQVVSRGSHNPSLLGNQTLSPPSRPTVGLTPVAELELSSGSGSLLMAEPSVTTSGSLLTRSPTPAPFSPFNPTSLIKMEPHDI
In short: as §1

[6] = target: T3, ELK4 (Homo sapiens, UniProt P28324-2 1-405); conditions: protein: recombinant; tags: N-terminal GST; dsDNA, one strand shown
T3 sequence: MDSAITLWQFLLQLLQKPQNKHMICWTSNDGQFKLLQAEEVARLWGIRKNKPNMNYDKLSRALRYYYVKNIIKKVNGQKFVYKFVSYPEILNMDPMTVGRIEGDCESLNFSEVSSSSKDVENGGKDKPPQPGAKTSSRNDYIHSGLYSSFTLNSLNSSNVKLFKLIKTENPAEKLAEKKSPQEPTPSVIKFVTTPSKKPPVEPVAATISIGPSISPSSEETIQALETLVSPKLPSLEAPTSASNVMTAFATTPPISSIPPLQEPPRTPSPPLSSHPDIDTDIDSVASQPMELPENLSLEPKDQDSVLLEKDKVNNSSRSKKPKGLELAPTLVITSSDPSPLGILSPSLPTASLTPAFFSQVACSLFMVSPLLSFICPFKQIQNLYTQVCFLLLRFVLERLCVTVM
In short: as §1

[7] = target: T4, ETV2 (Homo sapiens, UniProt O00321 1-342); conditions: protein: recombinant; tags: N-terminal GST; dsDNA, one strand shown
T4 sequence: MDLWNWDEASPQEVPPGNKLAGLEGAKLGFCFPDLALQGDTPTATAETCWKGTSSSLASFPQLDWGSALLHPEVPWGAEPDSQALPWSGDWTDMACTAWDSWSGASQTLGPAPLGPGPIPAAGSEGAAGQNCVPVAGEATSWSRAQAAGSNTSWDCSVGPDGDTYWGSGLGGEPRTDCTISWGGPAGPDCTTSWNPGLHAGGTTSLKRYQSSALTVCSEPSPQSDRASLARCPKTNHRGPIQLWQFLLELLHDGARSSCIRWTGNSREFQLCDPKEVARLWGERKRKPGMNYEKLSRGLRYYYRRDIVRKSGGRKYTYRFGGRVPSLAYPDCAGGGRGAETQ
In short: as §1

[8] = target: T5, ELF3 (Homo sapiens, UniProt P78545 1-371); conditions: protein: recombinant; tags: N-terminal GST; dsDNA, one strand shown
T5 sequence: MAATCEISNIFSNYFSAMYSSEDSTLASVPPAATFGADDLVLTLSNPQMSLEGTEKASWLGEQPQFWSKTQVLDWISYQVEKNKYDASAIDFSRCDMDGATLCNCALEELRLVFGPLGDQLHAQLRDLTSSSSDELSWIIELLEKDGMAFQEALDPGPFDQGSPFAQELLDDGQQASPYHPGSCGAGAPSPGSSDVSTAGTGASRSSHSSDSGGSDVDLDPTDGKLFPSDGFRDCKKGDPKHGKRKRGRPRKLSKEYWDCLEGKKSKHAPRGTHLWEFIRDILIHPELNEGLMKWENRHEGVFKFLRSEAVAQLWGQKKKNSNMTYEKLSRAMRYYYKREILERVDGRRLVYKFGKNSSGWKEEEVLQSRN
In short: as §1

[9] = target: CRX (Homo sapiens, UniProt O43186 1-299); conditions: protein: recombinant; tags: N-terminal GST; dsDNA, one strand shown
Chain of CRX (O43186 whole entry): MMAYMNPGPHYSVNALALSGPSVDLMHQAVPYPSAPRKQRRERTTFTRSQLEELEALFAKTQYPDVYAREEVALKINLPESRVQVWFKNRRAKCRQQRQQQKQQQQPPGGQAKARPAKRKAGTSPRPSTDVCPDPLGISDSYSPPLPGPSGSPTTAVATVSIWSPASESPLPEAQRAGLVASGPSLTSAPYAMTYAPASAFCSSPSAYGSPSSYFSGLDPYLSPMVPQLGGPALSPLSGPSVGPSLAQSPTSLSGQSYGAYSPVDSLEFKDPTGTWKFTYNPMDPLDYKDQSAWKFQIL
In short: as §1

[10] = target: ETV1 (Homo sapiens, UniProt P50549 1-477); conditions: protein: recombinant; tags: N-terminal GST; dsDNA, one strand shown
Chain of ETV1 (P50549 whole entry): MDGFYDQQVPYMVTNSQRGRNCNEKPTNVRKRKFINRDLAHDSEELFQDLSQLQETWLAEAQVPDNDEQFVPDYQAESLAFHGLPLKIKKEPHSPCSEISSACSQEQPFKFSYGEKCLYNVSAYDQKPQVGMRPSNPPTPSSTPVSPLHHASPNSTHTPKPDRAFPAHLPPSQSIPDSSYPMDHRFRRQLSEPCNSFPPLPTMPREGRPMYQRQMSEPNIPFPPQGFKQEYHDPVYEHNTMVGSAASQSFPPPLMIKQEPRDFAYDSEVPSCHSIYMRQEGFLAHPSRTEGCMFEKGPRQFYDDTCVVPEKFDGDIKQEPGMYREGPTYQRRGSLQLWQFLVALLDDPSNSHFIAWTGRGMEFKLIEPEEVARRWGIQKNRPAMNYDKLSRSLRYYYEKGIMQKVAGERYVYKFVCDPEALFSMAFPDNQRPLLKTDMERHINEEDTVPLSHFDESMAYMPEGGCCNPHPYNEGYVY
In short: as §1

[11] = target: T6, ERF (Homo sapiens, UniProt P50548 1-548); conditions: protein: recombinant; tags: N-terminal GST; dsDNA, one strand shown
T6 sequence: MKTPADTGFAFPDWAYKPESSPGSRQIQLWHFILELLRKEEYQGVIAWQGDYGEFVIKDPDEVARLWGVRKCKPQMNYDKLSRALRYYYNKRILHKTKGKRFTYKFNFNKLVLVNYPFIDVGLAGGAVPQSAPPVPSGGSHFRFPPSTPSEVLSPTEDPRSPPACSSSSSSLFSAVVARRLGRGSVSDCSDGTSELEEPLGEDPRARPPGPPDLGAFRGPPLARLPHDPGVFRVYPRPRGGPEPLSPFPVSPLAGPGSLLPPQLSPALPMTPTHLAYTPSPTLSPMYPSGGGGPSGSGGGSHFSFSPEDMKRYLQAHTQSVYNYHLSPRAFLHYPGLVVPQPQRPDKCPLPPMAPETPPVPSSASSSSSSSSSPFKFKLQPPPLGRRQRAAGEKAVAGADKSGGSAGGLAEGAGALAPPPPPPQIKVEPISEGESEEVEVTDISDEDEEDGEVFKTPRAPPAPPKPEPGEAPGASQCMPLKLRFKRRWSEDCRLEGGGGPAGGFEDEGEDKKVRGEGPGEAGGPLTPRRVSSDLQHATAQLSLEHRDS
In short: as §1

[12] = target: T7, ETV3L (Homo sapiens, UniProt Q6ZN32 1-361); conditions: protein: recombinant; tags: N-terminal GST; dsDNA, one strand shown
T7 sequence: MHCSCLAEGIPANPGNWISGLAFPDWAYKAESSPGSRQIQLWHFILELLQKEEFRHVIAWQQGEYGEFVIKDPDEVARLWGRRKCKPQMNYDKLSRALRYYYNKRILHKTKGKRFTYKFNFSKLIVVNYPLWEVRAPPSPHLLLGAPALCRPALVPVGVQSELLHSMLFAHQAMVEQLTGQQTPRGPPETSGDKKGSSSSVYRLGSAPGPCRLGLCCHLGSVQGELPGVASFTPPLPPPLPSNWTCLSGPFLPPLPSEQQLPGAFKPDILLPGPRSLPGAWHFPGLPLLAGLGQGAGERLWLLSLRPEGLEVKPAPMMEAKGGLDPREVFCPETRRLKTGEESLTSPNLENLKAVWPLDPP
In short: as §1

[13] = target: T8, ETS2 (Homo sapiens, UniProt P15036 1-469); conditions: protein: recombinant; tags: N-terminal GST; dsDNA, one strand shown
T8 sequence: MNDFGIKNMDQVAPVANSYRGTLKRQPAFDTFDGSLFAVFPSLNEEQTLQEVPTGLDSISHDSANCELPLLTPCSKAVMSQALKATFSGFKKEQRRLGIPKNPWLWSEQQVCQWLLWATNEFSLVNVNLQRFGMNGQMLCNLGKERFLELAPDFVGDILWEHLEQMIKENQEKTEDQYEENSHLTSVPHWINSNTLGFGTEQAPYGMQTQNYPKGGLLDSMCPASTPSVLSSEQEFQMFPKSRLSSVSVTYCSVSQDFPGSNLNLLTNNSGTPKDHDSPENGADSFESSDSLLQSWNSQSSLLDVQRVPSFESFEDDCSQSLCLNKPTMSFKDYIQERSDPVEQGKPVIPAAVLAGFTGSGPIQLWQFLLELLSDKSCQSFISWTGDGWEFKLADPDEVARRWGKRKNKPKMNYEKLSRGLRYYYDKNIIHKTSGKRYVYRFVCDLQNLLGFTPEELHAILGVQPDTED
In short: as §1

[14] = target: T9, SPDEF (Homo sapiens, UniProt O95238 1-335); conditions: protein: recombinant; tags: N-terminal GST; dsDNA, one strand shown
T9 sequence: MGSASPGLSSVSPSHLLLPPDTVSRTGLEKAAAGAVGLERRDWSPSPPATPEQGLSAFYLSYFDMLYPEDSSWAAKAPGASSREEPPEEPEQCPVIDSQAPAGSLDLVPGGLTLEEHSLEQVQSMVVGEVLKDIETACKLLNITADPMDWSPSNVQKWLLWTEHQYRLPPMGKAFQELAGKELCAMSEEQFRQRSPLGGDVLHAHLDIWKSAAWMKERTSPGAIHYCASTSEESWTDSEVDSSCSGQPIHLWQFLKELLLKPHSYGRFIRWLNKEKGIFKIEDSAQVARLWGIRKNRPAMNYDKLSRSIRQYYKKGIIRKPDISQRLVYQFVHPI
In short: as §1

[15] = target: T10, ETV7 (Homo sapiens, UniProt Q9Y603 1-341); conditions: protein: recombinant; tags: N-terminal GST; dsDNA, one strand shown
T10 sequence: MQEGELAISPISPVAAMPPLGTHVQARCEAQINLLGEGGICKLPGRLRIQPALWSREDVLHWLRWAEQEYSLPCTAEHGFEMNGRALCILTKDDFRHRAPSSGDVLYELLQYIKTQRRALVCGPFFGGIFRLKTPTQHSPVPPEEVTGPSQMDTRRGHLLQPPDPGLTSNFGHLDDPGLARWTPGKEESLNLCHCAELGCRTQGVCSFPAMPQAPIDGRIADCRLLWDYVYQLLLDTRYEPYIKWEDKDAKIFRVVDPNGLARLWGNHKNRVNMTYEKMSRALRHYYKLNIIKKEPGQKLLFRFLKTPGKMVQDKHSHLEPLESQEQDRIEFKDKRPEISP
In short: as §1

[16] = target: T11, ELF5 (Homo sapiens, UniProt Q9UKW6-2 1-255); conditions: protein: recombinant; tags: N-terminal GST; dsDNA, one strand shown
T11 sequence: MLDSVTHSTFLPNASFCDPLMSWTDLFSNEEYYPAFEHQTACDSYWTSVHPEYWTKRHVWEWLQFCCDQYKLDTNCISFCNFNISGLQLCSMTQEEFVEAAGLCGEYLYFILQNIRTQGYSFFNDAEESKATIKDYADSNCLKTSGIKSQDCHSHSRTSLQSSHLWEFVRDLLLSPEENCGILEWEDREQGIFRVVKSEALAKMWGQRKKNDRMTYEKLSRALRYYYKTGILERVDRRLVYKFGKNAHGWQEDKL
In short: as §1

[17] = target: T12, ETV3 (Homo sapiens, UniProt P41162-2 1-143); conditions: protein: recombinant; tags: N-terminal GST; dsDNA, one strand shown
T12 sequence: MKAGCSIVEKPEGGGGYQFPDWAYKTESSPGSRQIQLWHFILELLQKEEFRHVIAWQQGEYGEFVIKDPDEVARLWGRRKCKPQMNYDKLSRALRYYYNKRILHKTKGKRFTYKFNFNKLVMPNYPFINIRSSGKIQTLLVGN
In short: as §1

[18] = target: ETV6 (Homo sapiens, UniProt P41212 1-452); conditions: protein: recombinant; tags: N-terminal GST; dsDNA, one strand shown
Chain of ETV6 (P41212 whole entry): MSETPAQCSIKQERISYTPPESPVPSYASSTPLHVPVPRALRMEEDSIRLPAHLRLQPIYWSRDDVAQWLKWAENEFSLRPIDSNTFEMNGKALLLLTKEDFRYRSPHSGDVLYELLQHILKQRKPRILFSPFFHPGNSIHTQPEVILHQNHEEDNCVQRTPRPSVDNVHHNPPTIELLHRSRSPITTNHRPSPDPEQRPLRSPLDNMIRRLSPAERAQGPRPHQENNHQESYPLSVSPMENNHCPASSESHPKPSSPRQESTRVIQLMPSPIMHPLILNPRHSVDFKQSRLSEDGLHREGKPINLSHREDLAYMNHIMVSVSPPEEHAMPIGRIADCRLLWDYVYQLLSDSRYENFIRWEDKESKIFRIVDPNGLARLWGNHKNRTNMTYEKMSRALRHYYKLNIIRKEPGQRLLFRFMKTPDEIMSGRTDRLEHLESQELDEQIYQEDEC
In short: as §1

Question: TTTGTA was tested. Which binding signal [1] did it give?
Answer: 1.52 fold enrichment (6-mer frequency, TF over GST control)

Question: What about the binding signal [2] of the same sequence?
Answer: 1.64 fold enrichment (6-mer frequency, TF over GST control)

Question: And the binding signal [3]?
Answer: 1.65 fold enrichment (6-mer frequency, TF over GST control)

Question: What about the binding signal [4] of the same sequence?
Answer: 1.57 fold enrichment (6-mer frequency, TF over GST control)

Question: What about the binding signal [5] of the same sequence?
Answer: 1.58 fold enrichment (6-mer frequency, TF over GST control)

Question: What about the binding signal [6] of the same sequence?
Answer: 1.75 fold enrichment (6-mer frequency, TF over GST control)

Question: And the binding signal [7]?
Answer: 1.53 fold enrichment (6-mer frequency, TF over GST control)

Question: What about the binding signal [8] of the same sequence?
Answer: 1.61 fold enrichment (6-mer frequency, TF over GST control)

Question: And the binding signal [9]?
Answer: 1.89 fold enrichment (6-mer frequency, TF over GST control)

Question: What about the binding signal [10] of the same sequence?
Answer: 1.51 fold enrichment (6-mer frequency, TF over GST control)

Question: What about the binding signal [11] of the same sequence?
Answer: 1.63 fold enrichment (6-mer frequency, TF over GST control)

Question: What about the binding signal [12] of the same sequence?
Answer: 1.69 fold enrichment (6-mer frequency, TF over GST control)

Question: What about the binding signal [13] of the same sequence?
Answer: 1.52 fold enrichment (6-mer frequency, TF over GST control)

Question: And the binding signal [14]?
Answer: 1.6 fold enrichment (6-mer frequency, TF over GST control)

Question: And the binding signal [15]?
Answer: 1.53 fold enrichment (6-mer frequency, TF over GST control)

Question: What about the binding signal [16] of the same sequence?
Answer: 1.46 fold enrichment (6-mer frequency, TF over GST control)

Question: And the binding signal [17]?
Answer: 1.63 fold enrichment (6-mer frequency, TF over GST control)

Question: What about the binding signal [18] of the same sequence?
Answer: 1.54 fold enrichment (6-mer frequency, TF over GST control)
